From PubChem BioAssay

test system: not listed separately; assay: small molecules captured by biotinylated probe aFGF10 – biochemical, small-molecule microarray, fluorescence 635/667, stem cell growth factor project, primary screen (AID 1071); conditions: higher = more signal;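 note: score merges 667 nm spot intensity and signal to noise from triplicate slides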

| SMILES | composite z-score |
| --- | --- |
| Cc1cc2c(nc1C)CCCCN2CC(O)CN1CCCc2nc(-c3ccc(Br)cc3)ccc21 (stereo unspecified) | 0.673 |
| CCOC(=O)CCN1C(=O)[C@H]2[C@H]3[C@H](O)[C@H](O)CC(=NOCC=C(C)CCC=C(C)C)[C@@H]3CC[C@H]2C1=O | 0.84 |
| CC(=O)OC[C@H]1O[C@@H](ON=C(C)CCN2CCCCc3nc(C)c(C)cc32)[C@H](OC(C)=O)[C@@H](OC(C)=O)[C@@H]1OC(C)=O | 0.751 |
| CC(=O)OC[C@H]1O[C@H](CCON=C(C)C)C=C[C@@H]1OC(C)=O | 0.146 |
| CCCNC(=O)OC[C@H]1O[C@H](CCON=C[C@@H](NS(=O)(=O)c2ccc(C)cc2)[C@H](C)C=CCC(=O)OC)C=C[C@@H]1Oc1ccc(OC)cc1 | -0.183 |
| CCCC[C@H]1CN2[C@@H](CC[C@@H](C)[C@@H]2c2ccc(Br)cc2)C(=O)O1 | -0.947 |
| CCC1=NOC(CCC2CC(OC(=O)NCc3cccc4c3OCO4)CC3(CCCC(COC(=O)NCCc4ccc(Cl)cc4)O3)O2)C1 (stereo unspecified) | 0.88 |
| COc1ccc(O[C@H]2C=C[C@@H](C#Cc3ccccc3)O[C@@H]2CO)cc1 | 0.457 |
| CC(C)CON=C1[C@H]2CCn3c(=O)n(C)c(=O)n3[C@H]2[C@H](O)[C@@H]2O[C@H]12 | 0.469 |
| COC(=O)[C@@H]1CC[C@H](C)[C@@H](c2ccc(Br)cc2)N1C[C@@H](O)CN=[N+]=[N-] | 0.186 |
| COC(=O)[C@H](C)NC(=O)CCC1CC(OC(=O)NCCc2ccc(F)cc2)CC2(CCCC(COC(=O)NCc3ccccc3)O2)O1 (stereo partly specified) | 0.677 |
| O=C1C[C@H](c2ccccc2)[C@H](c2ccc(Br)cc2)O1 | 0.289 |
| COc1ccc(O[C@H]2C=C[C@@H](c3ccccc3)O[C@@H]2COC(=O)CCC(C)=NOC[C@@H](O)COCc2ccco2)cc1 | -1.98 |
| O=C1[C@H]2[C@H]3[C@H](O)[C@H](O)CC(=NOCc4ccccc4)[C@@H]3CC[C@H]2C(=O)N1c1cccc(Oc2ccccc2)c1 | 0.554 |
| O=C1[C@H]2[C@H]3[C@H](O)[C@H](O)CC(=NOC[C@@H](O)COCc4ccco4)[C@@H]3CC[C@H]2C(=O)N1Cc1ccc2c(c1)OCO2 | -0.738 |
| CCOC(=O)[C@H](CC(C)C)NC(=O)CCC1CC(OC(=O)NCc2ccc3c(c2)OCO3)CC2(CCCC(COC(=O)NCc3ccccc3)O2)O1 (stereo partly specified) | 0.536 |
| O=C1C2=CC[C@H]3C(=O)N(C4CCCCC4)C(=O)[C@H]3[C@H]2[C@H](O)[C@@H]2O[C@H]12 | -0.179 |
| C=CCOCC1CN2[C@@H](CC[C@@H](C)[C@@H]2c2ccc(Br)cc2)C(=O)O1 (stereo partly specified) | -0.204 |
| CCOC(=O)[C@H](Cc1ccccc1)NC(=O)CCC1CC(OC(=O)NCc2ccc3c(c2)OCO3)CC2(CCCC(COC(=O)NCCOc3ccccc3)O2)O1 (stereo partly specified) | 0.378 |
| CCN1C(=O)[C@H]2[C@H]3[C@H](O)[C@H](O)CC(=NO[C@@H](C)c4cc(-c5c(C)cc(C)cc5C)no4)[C@@H]3CC[C@H]2C1=O | 0.624 |
| O=C(NN=C1C[C@@H](O)[C@@H](O)[C@@H]2[C@@H]3C(=O)N(c4ccc(F)cc4F)C(=O)[C@@H]3CC[C@H]12)OCc1ccccc1 | -0.0134 |
| CC#CCOCCC=C1c2ccccc2[C@@H](OC)[C@@H]1C | 0.452 |
| CC(CCC(=O)OC[C@H]1O[C@H](C#Cc2ccccc2)C=C[C@@H]1Oc1ccc(C)cc1)=NO[C@H](C)c1cn([C@@H]2COC[C@H]2O)nn1 | 0.0898 |
| COC(=O)[C@@H]1CC[C@H](C)[C@@H](c2ccc(C)cc2)N1C(=O)c1ccc(C=NOC[C@H]2O[C@H](c3ccccc3)C=C[C@@H]2Oc2ccc(OC)cc2)cc1 | 0.217 |
| CC(=O)OC[C@H]1O[C@@H](ON=C2[C@H]3CCn4c(=O)n(-c5ccccc5)c(=O)n4[C@H]3[C@H](O)[C@@H]3O[C@H]23)[C@H](OC(C)=O)[C@@H](OC(C)=O)[C@@H]1OC(C)=O | 0.582 |

target: Neurogenic locus notch homolog protein 2 (Homo sapiens) (UniProt Q04721); assay: small molecules binding Notch2 protein – biochemical, small-molecule microarray, 635 nm fluorescence, stem cell growth factors, primary screen (AID 1073); conditions: higher = more signal
Sequence (Q04721 whole entry, looked up): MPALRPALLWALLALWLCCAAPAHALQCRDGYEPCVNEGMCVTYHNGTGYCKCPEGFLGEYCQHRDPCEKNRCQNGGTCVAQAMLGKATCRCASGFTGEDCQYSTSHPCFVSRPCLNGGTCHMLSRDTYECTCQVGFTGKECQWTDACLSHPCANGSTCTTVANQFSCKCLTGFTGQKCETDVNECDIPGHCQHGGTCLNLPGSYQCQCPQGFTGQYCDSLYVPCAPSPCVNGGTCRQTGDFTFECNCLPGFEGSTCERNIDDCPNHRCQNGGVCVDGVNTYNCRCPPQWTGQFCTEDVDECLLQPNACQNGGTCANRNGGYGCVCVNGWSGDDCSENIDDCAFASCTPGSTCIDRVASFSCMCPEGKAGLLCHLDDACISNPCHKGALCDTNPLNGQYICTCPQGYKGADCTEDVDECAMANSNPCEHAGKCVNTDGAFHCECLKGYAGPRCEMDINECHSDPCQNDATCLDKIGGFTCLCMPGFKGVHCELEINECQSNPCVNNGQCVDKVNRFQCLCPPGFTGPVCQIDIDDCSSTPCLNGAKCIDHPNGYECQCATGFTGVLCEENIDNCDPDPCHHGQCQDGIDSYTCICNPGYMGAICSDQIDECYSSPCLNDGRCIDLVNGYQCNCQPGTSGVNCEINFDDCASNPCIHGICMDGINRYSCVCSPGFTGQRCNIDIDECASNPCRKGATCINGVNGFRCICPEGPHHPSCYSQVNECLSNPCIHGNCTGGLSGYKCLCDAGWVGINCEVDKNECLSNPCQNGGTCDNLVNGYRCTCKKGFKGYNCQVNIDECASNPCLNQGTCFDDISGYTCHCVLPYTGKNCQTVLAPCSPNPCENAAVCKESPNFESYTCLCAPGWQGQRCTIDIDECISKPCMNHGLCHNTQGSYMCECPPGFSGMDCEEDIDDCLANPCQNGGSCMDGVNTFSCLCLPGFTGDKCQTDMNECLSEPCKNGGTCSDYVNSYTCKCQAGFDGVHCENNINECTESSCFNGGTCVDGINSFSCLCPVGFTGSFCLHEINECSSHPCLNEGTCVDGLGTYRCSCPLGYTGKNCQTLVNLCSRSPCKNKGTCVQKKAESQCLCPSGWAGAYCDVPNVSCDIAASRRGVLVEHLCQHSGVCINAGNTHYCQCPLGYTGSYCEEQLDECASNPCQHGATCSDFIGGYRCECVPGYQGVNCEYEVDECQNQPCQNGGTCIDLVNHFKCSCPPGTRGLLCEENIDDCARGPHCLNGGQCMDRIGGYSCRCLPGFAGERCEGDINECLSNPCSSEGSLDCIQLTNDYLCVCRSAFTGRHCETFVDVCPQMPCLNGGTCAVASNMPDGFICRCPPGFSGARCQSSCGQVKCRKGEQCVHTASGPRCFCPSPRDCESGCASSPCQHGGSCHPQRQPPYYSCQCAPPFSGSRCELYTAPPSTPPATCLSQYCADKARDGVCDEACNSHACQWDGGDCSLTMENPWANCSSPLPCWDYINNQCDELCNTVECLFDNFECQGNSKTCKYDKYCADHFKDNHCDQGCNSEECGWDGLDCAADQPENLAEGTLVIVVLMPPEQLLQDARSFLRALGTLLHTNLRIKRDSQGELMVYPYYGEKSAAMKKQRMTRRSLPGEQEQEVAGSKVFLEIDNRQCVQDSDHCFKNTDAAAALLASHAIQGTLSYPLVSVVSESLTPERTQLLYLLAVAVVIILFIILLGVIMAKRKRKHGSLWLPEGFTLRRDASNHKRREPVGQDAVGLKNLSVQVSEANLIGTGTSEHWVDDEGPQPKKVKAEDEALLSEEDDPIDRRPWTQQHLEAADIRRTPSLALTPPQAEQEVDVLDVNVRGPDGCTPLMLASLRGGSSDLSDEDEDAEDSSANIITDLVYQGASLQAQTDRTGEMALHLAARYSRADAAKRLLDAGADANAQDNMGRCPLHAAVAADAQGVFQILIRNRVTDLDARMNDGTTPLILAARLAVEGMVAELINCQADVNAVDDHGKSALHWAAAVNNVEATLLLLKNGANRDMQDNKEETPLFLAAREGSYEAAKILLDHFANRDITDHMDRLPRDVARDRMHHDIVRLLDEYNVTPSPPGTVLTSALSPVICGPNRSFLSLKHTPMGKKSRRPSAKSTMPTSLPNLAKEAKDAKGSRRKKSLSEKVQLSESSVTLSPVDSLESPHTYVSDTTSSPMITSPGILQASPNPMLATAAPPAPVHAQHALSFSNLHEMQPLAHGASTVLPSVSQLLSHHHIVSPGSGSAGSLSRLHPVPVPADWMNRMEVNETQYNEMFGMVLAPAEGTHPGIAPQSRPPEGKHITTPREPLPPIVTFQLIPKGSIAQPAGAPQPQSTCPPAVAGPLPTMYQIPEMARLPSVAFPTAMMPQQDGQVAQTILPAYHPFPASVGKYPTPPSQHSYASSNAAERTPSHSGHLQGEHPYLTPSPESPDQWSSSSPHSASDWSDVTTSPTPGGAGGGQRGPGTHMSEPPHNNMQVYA

| SMILES | composite z-score |
| --- | --- |
| COc1ccc(COC(=O)NN=C2C[C@@H](O)[C@@H](O)[C@@H]3[C@@H]4C(=O)N(C[C@@H]5CCCO5)C(=O)[C@@H]4CC[C@H]23)cc1 | -0.467 |
| CCOC(=O)[C@H](Cc1ccccc1)NC(=O)CCC1CC(OC(=O)NCCc2ccc(F)cc2)CC2(CCCC(COC(=O)NCCC(C)C)O2)O1 (stereo partly specified) | 1.28 |
| COC(=O)CC=C[C@@H](C)[C@@H](C=NOC[C@@H](O)[C@H]1O[C@@H]2OC(C)(C)O[C@@H]2[C@H]1O)OC | 0.427 |
| C[C@]12CCC3c4ccc(OCC5CO5)cc4CCC3C1CC[C@@H]2O (stereo partly specified) | 1.04 |
| CCOC(=O)CCN1C(=O)[C@H]2[C@H]3[C@H](O)[C@H](O)CC(=NO[C@@H]4O[C@H](CO)[C@@H](O)[C@H](O)[C@H]4O)[C@@H]3CC[C@H]2C1=O | 1.31 |
| CC(CCN1CCCCc2nc(C)c(C)cc21)=NO[C@H](C)c1cn([C@@H]2COC[C@H]2O)nn1 | 1.11 |
| COc1ccc(COC(=O)NN=C2C[C@@H](O)[C@@H](O)[C@@H]3[C@@H]4C(=O)N(c5cccc(Oc6ccccc6)c5)C(=O)[C@@H]4CC[C@H]23)cc1 | -0.311 |
| CC=CC1=C(CO)[C@H](O)[C@H]2O[C@H]2[C@@H]1O | 0.486 |
| CC1(C)O[C@H]2OC([C@H](O)CON3C(=O)c4ccccc4C3=O)[C@H](O)[C@H]2O1 (stereo partly specified) | 0.335 |
| CCOC(=O)NN=C1C[C@@H](O)[C@@H](O)[C@@H]2[C@@H]3C(=O)N(CC)C(=O)[C@@H]3CC[C@H]12 | 0.384 |
| CC(=O)OC[C@H]1O[C@@H](ON=C(C)CCC(=O)OC[C@H]2O[C@H](C#Cc3ccccc3)C=C[C@@H]2Oc2ccc(C)cc2)[C@H](OC(C)=O)[C@@H](OC(C)=O)[C@@H]1OC(C)=O | 0.951 |
| Cc1cc2c(nc1C)CCCCN2CC(O)CN1CCCc2nc(-c3ccc(Br)cc3)ccc21 (stereo unspecified) | 0.513 |
| CCOC(=O)CCN1C(=O)[C@H]2[C@H]3[C@H](O)[C@H](O)CC(=NOCC=C(C)CCC=C(C)C)[C@@H]3CC[C@H]2C1=O | 0.845 |
| CC(=O)OC[C@H]1O[C@@H](ON=C(C)CCN2CCCCc3nc(C)c(C)cc32)[C@H](OC(C)=O)[C@@H](OC(C)=O)[C@@H]1OC(C)=O | 1 |
| CC(=O)OC[C@H]1O[C@H](CCON=C(C)C)C=C[C@@H]1OC(C)=O | 0.121 |
| CCCNC(=O)OC[C@H]1O[C@H](CCON=C[C@@H](NS(=O)(=O)c2ccc(C)cc2)[C@H](C)C=CCC(=O)OC)C=C[C@@H]1Oc1ccc(OC)cc1 | -0.127 |
| CCCC[C@H]1CN2[C@@H](CC[C@@H](C)[C@@H]2c2ccc(Br)cc2)C(=O)O1 | 0.564 |
| CCC1=NOC(CCC2CC(OC(=O)NCc3cccc4c3OCO4)CC3(CCCC(COC(=O)NCCc4ccc(Cl)cc4)O3)O2)C1 (stereo unspecified) | 0.0241 |

| SMILES | composite z-score |
| --- | --- |
| COc1ccc(O[C@H]2C=C[C@@H](C#Cc3ccccc3)O[C@@H]2CO)cc1 | 0.339 |
| CC(C)CON=C1[C@H]2CCn3c(=O)n(C)c(=O)n3[C@H]2[C@H](O)[C@@H]2O[C@H]12 | 0.493 |
| COC(=O)[C@@H]1CC[C@H](C)[C@@H](c2ccc(Br)cc2)N1C[C@@H](O)CN=[N+]=[N-] | 0.462 |
| COC(=O)[C@H](C)NC(=O)CCC1CC(OC(=O)NCCc2ccc(F)cc2)CC2(CCCC(COC(=O)NCc3ccccc3)O2)O1 (stereo partly specified) | 1.06 |
| O=C1C[C@H](c2ccccc2)[C@H](c2ccc(Br)cc2)O1 | 0.0429 |
| COc1ccc(O[C@H]2C=C[C@@H](c3ccccc3)O[C@@H]2COC(=O)CCC(C)=NOC[C@@H](O)COCc2ccco2)cc1 | -2.67 |
| O=C1[C@H]2[C@H]3[C@H](O)[C@H](O)CC(=NOCc4ccccc4)[C@@H]3CC[C@H]2C(=O)N1c1cccc(Oc2ccccc2)c1 | 0.359 |
| O=C1[C@H]2[C@H]3[C@H](O)[C@H](O)CC(=NOC[C@@H](O)COCc4ccco4)[C@@H]3CC[C@H]2C(=O)N1Cc1ccc2c(c1)OCO2 | -0.541 |
| CCOC(=O)[C@H](CC(C)C)NC(=O)CCC1CC(OC(=O)NCc2ccc3c(c2)OCO3)CC2(CCCC(COC(=O)NCc3ccccc3)O2)O1 (stereo partly specified) | 0.375 |
| O=C1C2=CC[C@H]3C(=O)N(C4CCCCC4)C(=O)[C@H]3[C@H]2[C@H](O)[C@@H]2O[C@H]12 | -0.423 |
| C=CCOCC1CN2[C@@H](CC[C@@H](C)[C@@H]2c2ccc(Br)cc2)C(=O)O1 (stereo partly specified) | -0.619 |
| CCOC(=O)[C@H](Cc1ccccc1)NC(=O)CCC1CC(OC(=O)NCc2ccc3c(c2)OCO3)CC2(CCCC(COC(=O)NCCOc3ccccc3)O2)O1 (stereo partly specified) | 0.896 |
| CCN1C(=O)[C@H]2[C@H]3[C@H](O)[C@H](O)CC(=NO[C@@H](C)c4cc(-c5c(C)cc(C)cc5C)no4)[C@@H]3CC[C@H]2C1=O | 0.817 |
| O=C(NN=C1C[C@@H](O)[C@@H](O)[C@@H]2[C@@H]3C(=O)N(c4ccc(F)cc4F)C(=O)[C@@H]3CC[C@H]12)OCc1ccccc1 | 0.194 |
| CC#CCOCCC=C1c2ccccc2[C@@H](OC)[C@@H]1C | 0.105 |
| CC(CCC(=O)OC[C@H]1O[C@H](C#Cc2ccccc2)C=C[C@@H]1Oc1ccc(C)cc1)=NO[C@H](C)c1cn([C@@H]2COC[C@H]2O)nn1 | -0.31 |
| COC(=O)[C@@H]1CC[C@H](C)[C@@H](c2ccc(C)cc2)N1C(=O)c1ccc(C=NOC[C@H]2O[C@H](c3ccccc3)C=C[C@@H]2Oc2ccc(OC)cc2)cc1 | -0.0637 |
| CC(=O)OC[C@H]1O[C@@H](ON=C2[C@H]3CCn4c(=O)n(-c5ccccc5)c(=O)n4[C@H]3[C@H](O)[C@@H]3O[C@H]23)[C@H](OC(C)=O)[C@@H](OC(C)=O)[C@@H]1OC(C)=O | 0.396 |
